# Source: PubChem BioAssay (Tox21)
# Results filed as inconclusive are left out. A call without a number means that no potency is given here. Unmarked numbers belong to inactive results. Calls of active or inactive are those of the source. The call rests on the fitted dose curve; in most records, active means well fitted curve in the direction sought with a large enough effect in the repeat runs; inconclusive means weak or mixed curves; inactive means no such curve, though single readings can be large; an effect the other way counts as inactive or inconclusive.
# Experiments:
# [1] = molecular target: Cytochrome P450 2D6 (Homo sapiens) (UniProt P10635); experiment: Cytochrome P450 Family 2 Subfamily D Member 6 (CYP2D6) small molecule antagonists: luciferase reporter qHTS assay (AID 1671196); further: nearly all actives have a fitted effect of over 50% in size
# Method in brief: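 Read-out is luminescence from luciferin formed by CYP2D6 turnover of a proluciferin substrate, recorded as relative luminescence units. Reactions ran 1 h at room temperature after NADPH regeneration solution was added.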
# [2] = molecular target: Cytochrome P450 2C19 (Homo sapiens) (UniProt P33261); experiment: Cytochrome P450 Family 2 Subfamily C Member 19 (CYP2C19) small molecule antagonists: luciferase reporter qHTS assay (AID 1671197); further: nearly all actives have a fitted effect of over 65% in size
# Method in brief: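 CYP2C19 P450-Glo, 1536-well qHTS. Cpd + enzyme/proluciferin substrate 10 min RT; + NADPH regen, 37C 1 h; stop with luciferin detection reagent, 20 min RT, luminescence (RLU). Pos ctrl ketoconazole.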
# [3] = molecular target: Cytochrome P450 2C9 (Homo sapiens) (UniProt P11712); experiment: Cytochrome P450 Family 2 Subfamily C Member 9 (CYP2C9) small molecule antagonists: luciferase reporter qHTS assay (AID 1671198); further: nearly all actives have a fitted effect of over 50% in size
# Method in brief: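 P450-Glo proluciferin substrate with CYP2C9 enzyme; 10 min RT preincubation, then NADPH regeneration 1 h at 37C; luciferin detection reagent 20 min RT, luminescence in relative luminescence units.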
# [4] = molecular target: Cytochrome P450 1A2 (Homo sapiens) (UniProt P05177); experiment: Cytochrome P450 Family 1 Subfamily A Member 2 (CYP1A2) small molecule antagonists: luciferase reporter qHTS assay (AID 1671199); further: nearly all actives have a fitted effect of over 50% in size
# Method in brief: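 P450-Glo CYP1A2, 1536-well qHTS: enzyme/proluciferin substrate + cpd (DMSO), 10 min RT; NADPH regen, 1 h RT; detection reagent, 20 min; luminescence, RLU.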
# [5] = molecular target: Voltage-gated inwardly rectifying potassium channel KCNH2 (Homo sapiens) (UniProt Q12809); experiment: Human Ether-a-go-go-Related Gene (hERG) channel small molecule antagonists: fluorescence cell-based qHTS assay (AID 1671200); further: nearly all actives have a fitted effect of over 50% in size
# Method in brief: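 Channel function was assessed by thallium flux. Cells seeded the previous day and kept at 37 C took up FluxOR II dye over 1 h in the dark at room temperature, then sat another 10 min before stimulation.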
# [6] = molecular target: Cytochrome P450 3A4 (Homo sapiens) (UniProt P08684); experiment: Cytochrome P450 Family 3 Subfamily A Member 4 (CYP3A4) small molecule antagonists: luciferase reporter qHTS assay (AID 1671201); further: nearly all actives have a fitted effect of over 50% in size
# Method in brief: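 Compounds in DMSO were pin-transferred onto CYP3A4 enzyme-substrate mix and held 10 min at room temperature. NADPH regenerating solution started the reaction for 1 h; luciferin detection reagent stopped it, and luminescence was read after 20 min.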
# Potency means the concentration at half of the fitted maximal effect.
# Sequence of Cytochrome P450 2C9 (Homo sapiens) (P11712 whole entry, looked up): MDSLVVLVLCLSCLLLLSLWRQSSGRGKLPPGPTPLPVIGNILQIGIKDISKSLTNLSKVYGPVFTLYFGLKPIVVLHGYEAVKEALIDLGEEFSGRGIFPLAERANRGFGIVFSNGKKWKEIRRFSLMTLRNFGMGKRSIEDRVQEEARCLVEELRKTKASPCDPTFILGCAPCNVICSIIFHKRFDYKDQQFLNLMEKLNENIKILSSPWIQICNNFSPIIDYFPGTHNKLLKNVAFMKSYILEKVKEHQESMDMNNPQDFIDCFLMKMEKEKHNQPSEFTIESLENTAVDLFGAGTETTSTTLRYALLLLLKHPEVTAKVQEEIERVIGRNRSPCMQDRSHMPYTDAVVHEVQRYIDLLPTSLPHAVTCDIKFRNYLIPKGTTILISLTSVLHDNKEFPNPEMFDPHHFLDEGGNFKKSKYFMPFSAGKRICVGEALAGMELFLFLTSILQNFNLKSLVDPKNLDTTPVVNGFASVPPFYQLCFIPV
# Sequence of Cytochrome P450 2C19 (Homo sapiens) (P33261 whole entry, looked up): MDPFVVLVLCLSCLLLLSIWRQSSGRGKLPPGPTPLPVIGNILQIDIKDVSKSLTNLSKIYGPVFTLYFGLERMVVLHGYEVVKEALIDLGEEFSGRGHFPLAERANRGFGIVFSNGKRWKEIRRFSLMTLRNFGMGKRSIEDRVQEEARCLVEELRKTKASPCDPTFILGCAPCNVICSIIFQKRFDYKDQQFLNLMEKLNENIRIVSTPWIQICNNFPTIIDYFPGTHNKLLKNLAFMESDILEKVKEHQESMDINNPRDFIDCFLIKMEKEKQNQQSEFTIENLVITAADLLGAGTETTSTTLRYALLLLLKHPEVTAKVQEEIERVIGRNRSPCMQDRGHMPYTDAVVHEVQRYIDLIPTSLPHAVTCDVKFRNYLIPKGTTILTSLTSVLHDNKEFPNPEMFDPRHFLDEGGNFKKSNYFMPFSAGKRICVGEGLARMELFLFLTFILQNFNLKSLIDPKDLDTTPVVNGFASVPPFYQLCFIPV
# Sequence of Cytochrome P450 3A4 (Homo sapiens) (P08684 whole entry, looked up): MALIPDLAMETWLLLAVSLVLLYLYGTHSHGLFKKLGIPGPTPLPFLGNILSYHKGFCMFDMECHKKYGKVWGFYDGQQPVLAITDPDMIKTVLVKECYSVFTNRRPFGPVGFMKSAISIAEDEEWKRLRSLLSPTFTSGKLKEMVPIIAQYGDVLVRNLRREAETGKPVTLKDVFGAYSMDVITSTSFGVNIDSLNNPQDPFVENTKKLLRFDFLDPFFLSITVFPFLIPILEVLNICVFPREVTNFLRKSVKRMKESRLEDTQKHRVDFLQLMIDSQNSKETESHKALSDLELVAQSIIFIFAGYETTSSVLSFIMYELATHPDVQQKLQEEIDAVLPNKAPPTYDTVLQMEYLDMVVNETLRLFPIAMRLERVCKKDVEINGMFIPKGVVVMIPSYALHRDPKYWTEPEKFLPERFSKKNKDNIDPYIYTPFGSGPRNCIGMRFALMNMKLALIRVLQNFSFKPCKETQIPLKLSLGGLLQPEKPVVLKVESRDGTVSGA
# Sequence of Cytochrome P450 2D6 (Homo sapiens) (P10635 whole entry, looked up): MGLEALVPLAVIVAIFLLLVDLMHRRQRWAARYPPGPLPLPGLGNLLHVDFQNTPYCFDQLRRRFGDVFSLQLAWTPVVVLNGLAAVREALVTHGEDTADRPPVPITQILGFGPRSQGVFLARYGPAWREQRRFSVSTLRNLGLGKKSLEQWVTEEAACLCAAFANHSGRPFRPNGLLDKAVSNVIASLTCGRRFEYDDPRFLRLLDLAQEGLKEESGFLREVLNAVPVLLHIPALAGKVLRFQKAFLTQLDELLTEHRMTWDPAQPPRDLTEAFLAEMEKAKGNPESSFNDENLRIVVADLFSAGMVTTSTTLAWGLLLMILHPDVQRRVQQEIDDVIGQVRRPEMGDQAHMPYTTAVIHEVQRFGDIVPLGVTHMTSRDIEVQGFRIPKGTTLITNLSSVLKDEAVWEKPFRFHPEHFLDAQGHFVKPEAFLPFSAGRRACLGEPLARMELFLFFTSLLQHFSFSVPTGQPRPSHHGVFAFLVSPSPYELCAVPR
# Sequence of Cytochrome P450 1A2 (Homo sapiens) (P05177 whole entry, looked up): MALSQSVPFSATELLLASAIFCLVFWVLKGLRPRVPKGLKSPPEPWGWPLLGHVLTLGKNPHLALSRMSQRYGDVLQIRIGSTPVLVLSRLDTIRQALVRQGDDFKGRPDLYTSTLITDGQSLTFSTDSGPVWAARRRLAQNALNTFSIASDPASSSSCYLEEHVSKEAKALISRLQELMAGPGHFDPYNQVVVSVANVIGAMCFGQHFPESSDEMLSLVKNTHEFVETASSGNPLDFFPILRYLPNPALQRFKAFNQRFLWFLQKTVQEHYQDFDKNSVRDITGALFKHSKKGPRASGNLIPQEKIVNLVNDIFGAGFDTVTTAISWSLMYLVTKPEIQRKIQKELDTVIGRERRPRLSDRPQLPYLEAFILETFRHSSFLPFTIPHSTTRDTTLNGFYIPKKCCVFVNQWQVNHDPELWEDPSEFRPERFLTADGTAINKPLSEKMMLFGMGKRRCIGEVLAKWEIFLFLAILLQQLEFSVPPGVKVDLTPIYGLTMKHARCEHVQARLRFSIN
# Sequence of Voltage-gated inwardly rectifying potassium channel KCNH2 (Homo sapiens) (Q12809 whole entry, looked up): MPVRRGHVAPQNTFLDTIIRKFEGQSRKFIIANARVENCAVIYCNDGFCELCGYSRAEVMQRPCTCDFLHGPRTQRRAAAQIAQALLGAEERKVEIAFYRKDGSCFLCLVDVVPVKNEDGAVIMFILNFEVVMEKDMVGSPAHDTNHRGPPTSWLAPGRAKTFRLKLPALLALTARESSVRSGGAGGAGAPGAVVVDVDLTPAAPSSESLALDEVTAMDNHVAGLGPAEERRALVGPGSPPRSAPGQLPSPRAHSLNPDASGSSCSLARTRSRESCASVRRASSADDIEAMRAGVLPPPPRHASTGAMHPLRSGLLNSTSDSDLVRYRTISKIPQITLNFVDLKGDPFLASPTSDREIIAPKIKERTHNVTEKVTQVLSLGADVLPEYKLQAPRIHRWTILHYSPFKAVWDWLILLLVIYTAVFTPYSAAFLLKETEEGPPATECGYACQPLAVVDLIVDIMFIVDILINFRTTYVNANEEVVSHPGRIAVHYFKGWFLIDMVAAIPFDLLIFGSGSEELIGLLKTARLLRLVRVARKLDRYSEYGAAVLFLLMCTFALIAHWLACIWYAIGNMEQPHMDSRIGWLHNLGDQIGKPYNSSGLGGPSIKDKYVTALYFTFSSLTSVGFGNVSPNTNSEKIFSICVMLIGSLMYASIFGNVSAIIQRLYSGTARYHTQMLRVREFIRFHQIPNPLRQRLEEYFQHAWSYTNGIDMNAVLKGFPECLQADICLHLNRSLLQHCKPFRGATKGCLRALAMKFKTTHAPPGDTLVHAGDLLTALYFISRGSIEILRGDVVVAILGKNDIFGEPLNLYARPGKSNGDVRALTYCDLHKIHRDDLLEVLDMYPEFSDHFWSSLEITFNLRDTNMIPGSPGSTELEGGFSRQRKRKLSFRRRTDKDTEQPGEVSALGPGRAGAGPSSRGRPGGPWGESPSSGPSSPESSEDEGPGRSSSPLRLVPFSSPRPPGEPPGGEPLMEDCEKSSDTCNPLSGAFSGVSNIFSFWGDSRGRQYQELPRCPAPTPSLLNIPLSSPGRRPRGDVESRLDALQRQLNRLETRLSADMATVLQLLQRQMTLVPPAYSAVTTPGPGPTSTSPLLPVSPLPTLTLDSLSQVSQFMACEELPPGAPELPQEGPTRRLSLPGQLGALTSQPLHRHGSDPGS
SMILES,Potency [1],Potency [2],Potency [3],Potency [4],Potency [5],Potency [6]
CC(C)(C)c1ccc(CCC=O)cc1,inactive,–,–,–,–,–
CCCCCCCCOCCCN,6.33 µM (active),2 µM (active),28.3 µM (active),6.33 µM (active),43.6 µM (active),–
C/C(=C(\CCO)SS/C(CCO)=C(\C)N(C=O)Cc1cnc(C)nc1N)N(C=O)Cc1cnc(C)nc1N,inactive,inactive,inactive,inactive,inactive,–
NC(=O)c1ccccc1,inactive,inactive,inactive,inactive,inactive,inactive
Cc1ccc(NC=O)c(C)c1,inactive,inactive,inactive,35.6 µM (active),inactive,–
C/C=C1\[C@H]2C=C(C)C[C@]1(N)c1ccc(=O)[nH]c1C2,inactive,inactive,inactive,inactive,inactive,inactive
O=C1CCCN1CCO,inactive,inactive,inactive,39.9 µM (active),inactive,inactive
CC(=O)c1ccc(Cl)c(Cl)c1Cl,inactive,70.9 µM (active),inactive,11.2 µM (active),inactive,inactive
CCCCCCCCCCCCCCCCC(=O)O,inactive,inactive,inactive,inactive,inactive,inactive
CCCOC(C)=O,inactive,inactive,inactive,inactive,inactive,inactive
O=C(O)c1ccccc1[N+](=O)[O-],inactive,inactive,inactive,inactive,inactive,inactive
COc1cc(CNC(=O)CCCC/C=C/C(C)C)ccc1O,38.9 µM (active),9.77 µM (active),9.77 µM (active),30.9 µM (active),inactive,12.3 µM (active)
Cc1ccc(Cl)c(OCC(O)CNC(C)(C)C)c1 (centres undefined),1.1 µM (active),inactive,inactive,inactive,–,inactive
CC(=O)c1cccnc1,inactive,inactive,inactive,inactive,inactive,inactive
CCOc1ccccc1O,inactive,inactive,inactive,inactive,inactive,inactive
C1=COCCC1,inactive,inactive,inactive,inactive,inactive,inactive
O=c1c2ccccc2oc2ccccc12,inactive,28.3 µM (active),39.9 µM (active),0.564 µM (active),inactive,inactive

SMILES,Potency [1],Potency [2],Potency [3],Potency [4],Potency [5],Potency [6]
CC(C(=O)O)c1ccc2c(c1)Cc1cccnc1O2 (centres undefined),inactive,inactive,inactive,inactive,inactive,inactive
O=C(Cl)c1cc(Cl)cc(Cl)c1,inactive,inactive,inactive,inactive,inactive,inactive
CCCCCCCCCCCCN1CCOCC1,inactive,inactive,inactive,inactive,–,inactive
CC(C)C/C=C(\C=O)c1ccccc1,inactive,17.8 µM (active),35.6 µM (active),39.9 µM (active),–,35.6 µM (active)
C[Si](C)(C)O[Si](C)(C)O[Si](C)(C)C,inactive,inactive,inactive,inactive,inactive,inactive
C=CC(O)CCCCC (centres undefined),inactive,inactive,inactive,inactive,inactive,inactive
CCCC1CCOC(C)S1 (centres undefined),inactive,inactive,inactive,inactive,inactive,inactive
N#C[C@@H]1CC(F)(F)CN1C(=O)CNC1CC2CCC(C1)N2c1ncccn1 (some centres undefined),12.6 µM (active),71 µM (active),35.6 µM (active),–,inactive,–
COc1ccc(/C=C/S(=O)(=O)NC(=O)c2ccc(C)cc2Cl)cc1,inactive,inactive,17.8 µM (active),inactive,inactive,inactive
C1CCN(CN2CCCCC2)CC1,7.1 µM (active),inactive,inactive,inactive,inactive,inactive
O=C(O)c1c2ccccc2cc2ccccc12,inactive,inactive,31.6 µM (active),10 µM (active),inactive,inactive
COc1ccc(/C(C)=C/C(=O)O)c(OC)c1,inactive,inactive,inactive,inactive,inactive,inactive
O=C1OC(=O)C2CC=CCC12 (centres undefined),35.7 µM (active),80 µM (active),inactive,inactive,inactive,inactive
C[C@H]1C[C@H]2[C@@H]3CCC4=CC(=O)C=C[C@]4(C)[C@@]3(F)[C@@H](O)C[C@]2(C)[C@@]1(O)C(=O)COP(=O)(O)O,inactive,inactive,inactive,inactive,inactive,inactive
NC(=O)c1cc[n+](CC2=C(C(=O)[O-])N3C(=O)[C@@H](NC(=O)Cc4cccs4)[C@H]3SC2)cc1,inactive,inactive,inactive,inactive,inactive,inactive
COc1ccc(C(=O)c2ccc(C)cc2)c(O)c1,40.4 µM (active),5.08 µM (active),22.7 µM (active),20.2 µM (active),–,inactive
